The values that follow come from PubChem BioAssay AID430 (Sanford-Burnham Center for Chemical Genomics, 2006).

Screen size: about 63,000 compounds; about 1,100 (1.7%) were called active. Rule as the data show it: active = cytotoxicity above about 50%; inactive = the rest. The full list was thinned out, with actives kept by preference. Results with a measured potency or affinity are listed apart.

This experiment in a line: cytotoxicity in HPDE-C7 cells, cell-based, fluorescence, HTS (AID 430).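 Also: cells exposed to compound for 48 hours before viability readout; 0% = vehicle and 100% = reference cytotoxic drug.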 To be noted: HPDE-C7 pancreatic duct cells viability, at 10 µM, active compounds read high.
As for `Oc1ccc2oc3c(c2c1/C=N/n1cnnc1)CCCC3`, the cytotoxicity is -15.1% (inactive).

On to `Cn1cc(C(=O)N2CCN(C(=O)c3ccco3)CC2)c2c3ccccc3n(C)c2c1=O`, for which the cytotoxicity is -1.4% (inactive).

With `COC(=O)c1c(C)nn(-c2ccccc2)c1N`, the cytotoxicity is 4.7% (inactive).

For the molecule `CS(=O)(=O)Nc1ccc(C(=O)NCCSCc2ccco2)cc1`, the cytotoxicity is -13.9% (inactive).

For the molecule `CCNC(=O)C1CC(=O)N(Cc2ccc3c(c2)OCO3)C(=Nc2ccc(F)cc2)S1` (centres undefined), the cytotoxicity is 50.6% (active).

Consider `CSCSC1=C(C#N)C(c2ccccc2Cl)C(C(C)=O)=C(C)N1` (centres undefined), for which the cytotoxicity is 21.5% (inactive).

For `O=S(=O)(NCCc1ccccn1)c1cccs1`, the cytotoxicity was -28.8% (inactive).

For the molecule `COc1ccccc1NC(=O)N(Cc1ccco1)Cc1cc2cccc(C)c2[nH]c1=O`, the cytotoxicity was 0.1% (inactive).

For the molecule `COc1ccc2c(c1)c(C(O)CN1CCC3(CC1)OCCO3)c(C)n2C` (centres undefined), the cytotoxicity was 9% (inactive).

For `CCc1nc(NC2CCCCC2)c(C#N)c2c1COC(C)(C)C2`, the cytotoxicity was 63.4% (active).

Take `O=C(c1cc2nc(-c3ccco3)cc(C(F)(F)F)n2n1)N1CCCc2ccccc21`: the cytotoxicity was -11.2% (inactive).

On to `COc1cc2c(cc1OC)C(/C(C#N)=N\O)=NC(C)(C)C2`, for which the cytotoxicity was 13% (inactive).

As to `CCOc1cccc(C(=O)Nc2ccc(N3CCN(S(C)(=O)=O)CC3)cc2)c1`, the cytotoxicity was -6.2% (inactive).

For `Cc1noc(C)c1COC(=O)c1ccc2c(c1)OCO2`, the cytotoxicity was -8.9% (inactive).

`CCOc1ccc(S(=O)(=O)Nc2cc(OC)ccc2OC)cc1`: the cytotoxicity is 73.1% (active).

In the case of `O=C(NC1CCCCC1)C1CC(=O)N(c2ccc(Cl)cc2)C1` (centres undefined), the cytotoxicity was -9.5% (inactive).

As to `CN(Cc1ccccc1)C(=O)CCS(=O)(=O)c1ccc2c(c1)n(C)c(=O)c(=O)n2C`, the cytotoxicity was -7% (inactive).

In the case of `Cc1ccc(N2CCN(CCc3nc4cc(NS(C)(=O)=O)ccc4n3C)CC2)cc1`, the cytotoxicity is -22.1% (inactive).

Regarding `CC(C)Cc1nc(N2CCCCC2)c(C#N)c2c1CCC2`, the cytotoxicity is 11.9% (inactive).

`CCOC(=O)c1ccc(N=c2sc(C(=O)OC)cc(=O)n2Cc2ccco2)cc1`: the cytotoxicity is 116% (active).

Regarding `CC(C)C(=O)Nc1ccc(NC(=O)c2cccc(F)c2)cn1`, the cytotoxicity is -7.5% (inactive).

As for `O=C(Nc1ccc(S(=O)(=O)NCCc2ccccc2)cc1)c1ccc(Br)o1`, the cytotoxicity is 12% (inactive).

Regarding `Clc1ccccc1Cn1nnc2c(N3CCCC3)ncnc21`, the cytotoxicity was 5% (inactive).

Consider `CCCCCCOC(=O)C(C#N)c1nc2ccccc2nc1N1CCN(CC)CC1` (centres undefined), for which the cytotoxicity was 12.4% (inactive).

In the case of `Cc1ccc2oc(-c3ccc(NC(=O)c4cccnc4)cc3)nc2c1`, the cytotoxicity is 51.4% (active).

Regarding `COc1ccc(C2CC(c3ccccc3)Nc3nc(NC(=O)c4ccco4)nn32)cc1` (centres undefined), the cytotoxicity is -5.5% (inactive).

Turning to `CCc1nc2c(n1O)CCc1nonc1-2`, the cytotoxicity is 3.5% (inactive).

`COCCCNC(=O)c1ccc(N2CCCC2)c(NS(=O)(=O)c2ccc(C)cc2)c1`: the cytotoxicity was -13.4% (inactive).

With `N#CC1=C(N)Oc2cc(N)ccc2C1C1CC=CCC1` (centres undefined), the cytotoxicity is 59.8% (active).

`O=C(C1Cc2ccccc2O1)N1CCCCC1` (centres undefined): the cytotoxicity is -12.6% (inactive).

Turning to `O=C(NC1CCCCC1)NC1CCN(S(=O)(=O)c2ccc3c(c2)OCCO3)CC1`, the cytotoxicity was -1.5% (inactive).

As to `CCC(=O)Nc1nc(C)nc(C)c1C(C)=O`, the cytotoxicity was -5.6% (inactive).

Take `CCn1c2ccccc2c2nnc(SCCCn3c(=O)[nH]c4ccccc43)nc21`: the cytotoxicity is -2.7% (inactive).

As for `O=C(Cc1cccs1)N1CCCC(c2nc3c(nnn3Cc3ccc(F)cc3)c(=O)[nH]2)C1` (centres undefined), the cytotoxicity is 3.7% (inactive).

As for `Cc1cc(Cl)ccc1OCc1nc(-c2ccc(O)cc2)n[nH]1`, the cytotoxicity is 77.3% (active).

For the molecule `CCCCOCCCNC(=O)Cc1cccs1`, the cytotoxicity is -16.7% (inactive).

Consider `N#CC1=C2SCC(O)(c3ccccc3)N2C(=O)CC1c1ccccc1` (centres undefined), for which the cytotoxicity is 70% (active).

`CC(=O)Nc1ccc(S(=O)(=O)N2CCSC2c2ccccc2Cl)cc1` (centres undefined): the cytotoxicity is 3.4% (inactive).

For `Cn1nc(-c2ccc(Cl)cc2)c2cc(C(=O)N3CCN(c4ccccn4)CC3)sc21`, the cytotoxicity is -0.6% (inactive).

Turning to `Cc1ccc(C(=O)C2=C(O)C(=O)N(CCCN3CCOCC3)C23C(=O)N(C)c2ccccc23)o1` (centres undefined), the cytotoxicity was -20.1% (inactive).

`CN1CCN(Cc2nc3c(c(=O)[nH]c(=O)n3C)n2Cc2c(F)cccc2Cl)CC1`: the cytotoxicity is -13.5% (inactive).

Consider `Cc1ccc(S(=O)(=O)c2c(N)n(/N=C/c3ccco3)c3nc4ccccc4nc23)cc1`, for which the cytotoxicity was 38.7% (inactive).

As to `Cc1ccc2cc3c(N)c(C(=O)N4CCOCC4)sc3nc2c1`, the cytotoxicity was -0.1% (inactive).

As for `O=C(CSc1n[nH]c(-c2ccccc2O)n1)N1CCCc2ccccc21`, the cytotoxicity is 2.3% (inactive).

`COc1ccc(S(=O)(=O)Nc2nc(C(F)(F)F)cs2)cc1`: the cytotoxicity is -2.3% (inactive).

Turning to `CCn1ncc(C2=NOC(C(=O)NCc3ccc(OC)cc3)C2)c1C` (centres undefined), the cytotoxicity is 21.2% (inactive).

For the molecule `C(=C\c1ccccc1)/CSc1nnc(-c2ccccn2)n1Cc1ccco1`, the cytotoxicity is 33.9% (inactive).

As for `CCOC(=O)Cn1nc(C)c(-c2ccccc2)c1N`, the cytotoxicity was -9.4% (inactive).

Turning to `Cc1nc2sc(C(c3ccccc3)N3CCN(CCO)CC3)c(O)n2n1` (centres undefined), the cytotoxicity is -1.3% (inactive).

Turning to `CCC(Sc1nc2cc3c(cc2c(=O)n1Cc1ccco1)OCO3)C(=O)Nc1ccccc1OC` (centres undefined), the cytotoxicity is -11.3% (inactive).

In the case of `COC(=O)c1[nH]c2c(c1C)C(=O)CC(c1cc(OC)ccc1OC)C2` (centres undefined), the cytotoxicity was 31.5% (inactive).

Consider `CCn1c(=O)cc(OCC(=O)N2CCCC2)c2ccccc21`, for which the cytotoxicity was -3% (inactive).

As for `O=C(NCc1ccc(F)cc1)c1noc2c1CCCC2`, the cytotoxicity is -10.3% (inactive).

Turning to `CC(C)Cn1c(N)c(C(=O)NCCN2CCOCC2)c2nc3ccccc3nc21`, the cytotoxicity is -16.3% (inactive).

For `CCc1ccccc1NC(=O)C(CC)Sc1nc2cc3c(cc2c(=O)n1Cc1ccco1)OCO3` (centres undefined), the cytotoxicity is 2.1% (inactive).

On to `COc1ccccc1-n1c(SC)nc(O)cc1=O`, for which the cytotoxicity was 4.6% (inactive).

Take `COc1cccc(NC(=O)CNC(=O)c2ccc(F)cc2)c1`: the cytotoxicity is -1% (inactive).

As to `COc1cc(-c2ccc(NC(=O)CN3CCCCC3)c(OC)c2)ccc1NC(=O)CN1CCCCC1`, the cytotoxicity is -11.3% (inactive).

On to `Clc1ccc(-n2nnnc2Sc2ncnc3sccc23)cc1`, for which the cytotoxicity is 4.6% (inactive).

For `COc1ccccc1N1CCN(Cc2ccco2)CC1`, the cytotoxicity was -25.7% (inactive).

Regarding `Cc1nc(N)sc1-c1csc(Nc2ccccc2)n1`, the cytotoxicity was 36.2% (inactive).

As to `COc1ccc(OC)c(NC(=O)CCN2CCN(Cc3ccccc3)CC2)c1`, the cytotoxicity is 0.1% (inactive).

Take `COc1ccc(/C=N/n2cc(-c3ccccc3)nc2N)cc1`: the cytotoxicity is 65.5% (active).

With `N#Cc1c(-c2ccccc2)nc(SCc2nc(N)nc(N3CCCCC3)n2)[nH]c1=O`, the cytotoxicity was 9.2% (inactive).

For `Cc1ccc(S(=O)(=O)c2cc3c(=O)n4ccccc4nc3n(Cc3ccco3)c2=N)cc1`, the cytotoxicity is 21.9% (inactive).

As to `CCCc1cc(C(N)=O)c(NC(=O)C2CCCO2)s1` (centres undefined), the cytotoxicity was -5.1% (inactive).

Regarding `CS(=O)(=O)c1ncc(Cl)c(C(=O)Nc2ccc(N3CCOCC3)cc2)n1`, the cytotoxicity is 72.4% (active).

For `CCCCN(CC)S(=O)(=O)c1ccc(C(=O)Nc2nnc(COC)o2)cc1`, the cytotoxicity was 17.5% (inactive).

Regarding `CCOC(=O)c1c(NC(C)=O)sc2c(O)c(CN3CCN(CC)CC3)ccc12`, the cytotoxicity was 68% (active).

For `CC(C)Oc1ccc(NC(=O)Oc2ccccc2)cc1`, the cytotoxicity is 4.8% (inactive).

On to `COc1ccc(C(=O)N(CN2CCCC2=O)c2nccs2)cc1OC`, for which the cytotoxicity is 6.2% (inactive).

As for `CCNc1nc(NC(C)C)nc(N(C#N)Cc2ccccc2)n1`, the cytotoxicity is 6.3% (inactive).

Turning to `C=C(C)COc1ccc(-c2nc(N)ncc2Oc2ccccc2OC)c(O)c1`, the cytotoxicity is 0.9% (inactive).

Turning to `Cc1c(Cl)cccc1NC(=O)CC(C(=O)O)C1CCCO1` (centres undefined), the cytotoxicity was 7.8% (inactive).

In the case of `CCOc1ccc2[nH]c(=O)c(CN(Cc3ccco3)C(=O)c3cccc(F)c3)cc2c1`, the cytotoxicity is 78% (active).

For the molecule `Cc1cc(C)n(-c2nc3c(c(=O)[nH]c(=O)n3C)n2CCc2ccccc2)n1`, the cytotoxicity is 5.1% (inactive).

Take `CCOC(=O)N1CCN(CC(O)COc2ccccc2C(C)C)CC1` (centres undefined): the cytotoxicity is -6% (inactive).

Turning to `COc1cccc(C2=CC(c3ccc(N(C)C)cc3)n3ncnc3N2)c1` (centres undefined), the cytotoxicity is -4.9% (inactive).

`CCOC(=O)c1csc(Nc2nc3ccc(F)cc3s2)n1`: the cytotoxicity was 40.1% (inactive).

As to `CC(C)(C)NC(=O)CSc1nsc(SCC(=O)NC(C)(C)C)c1C#N`, the cytotoxicity is 1.2% (inactive).

With `COc1cccc(C(=O)/C=C/Nc2cc(C)ccc2O)c1`, the cytotoxicity was 65.2% (active).

Take `Cc1ccc2cc(CN(Cc3ccc(F)cc3)Cc3nnnn3C3CCCC3)c(=O)[nH]c2c1`: the cytotoxicity was 23.4% (inactive).

As to `CCCCCN=Cc1c(C)[nH]n(-c2nc3ccccc3s2)c1=O`, the cytotoxicity was 1.2% (inactive).

Turning to `COc1ccccc1-n1c(SCC(=O)N2CCCCC2)nc2cccnc21`, the cytotoxicity was -11.8% (inactive).

As to `CCc1cc(C(=O)Cc2cnn(-c3ccccc3)c2)c(O)cc1O`, the cytotoxicity was 14.9% (inactive).

In the case of `Nc1ccccc1OCCOCCOCCOc1ccccc1N`, the cytotoxicity is 5.3% (inactive).

Turning to `CCOc1cc2[nH]c(=S)n(CC3CCCN3CC)c(=O)c2cc1OCC` (centres undefined), the cytotoxicity is 4.2% (inactive).

As to `COc1ccc(NC(=O)CSC2=C(C#N)C(c3ccco3)C3=C(CCCC3=O)N2)c(OC)c1` (centres undefined), the cytotoxicity is -2.1% (inactive).

As for `CCC1CCCCN1S(=O)(=O)c1ccc(C(=O)Nc2nnc(-c3cccs3)o2)cc1` (centres undefined), the cytotoxicity is 37.7% (inactive).

As for `COc1cc(C(=O)Nc2cccc(-c3nncn3C)c2)cc(OC)c1OC`, the cytotoxicity is -13.4% (inactive).

For the molecule `Cc1cccc(S(=O)(=O)c2c(N)n(/N=C/c3cccnc3)c3nc4ccccc4nc23)c1`, the cytotoxicity is 28.2% (inactive).

Take `COc1ccccc1Cn1c(=O)c2ccccc2n2c(Sc3ncnc4sccc34)nnc12`: the cytotoxicity is 38.5% (inactive).

With `CC(C)(C)OC(=O)N[C@@H](Cc1ccccc1)c1nnc(S(=O)(=O)Cc2cccc(F)c2)o1`, the cytotoxicity was -10.9% (inactive).

With `CCOC(=O)C1=C(C)NC(C)=C(C(=O)OCC)C1c1ccc(OC)cc1`, the cytotoxicity was 11.1% (inactive).

Consider `CCCc1[nH]nc2c1C(c1cc(OC)cc(OC)c1)C(C#N)=C(N)O2` (centres undefined), for which the cytotoxicity was -4.3% (inactive).

For `Cc1cccc(-n2nnc(C(=O)Nc3ccc(F)cc3)c2N)c1`, the cytotoxicity is 15.2% (inactive).

Consider `O=C(Cn1nc(-c2ccccc2)c2ccccc2c1=O)NCCN1CCOCC1`, for which the cytotoxicity is -11.2% (inactive).

For the molecule `COC(=O)c1ccc(-c2ccco2)n1Cc1nc(-c2ccc(OC)c(OC)c2)oc1C`, the cytotoxicity was 71.6% (active).

Consider `Cc1ccc2ncccc2c1NS(=O)(=O)c1ccccc1`, for which the cytotoxicity was -17.3% (inactive).
